Residue numbers refer to the chain shown, from its start.

The first assay has as its target T1, SALL4 ZFC4 R900W (HT-SELEX) (Mus musculus, UniProt Q8BX22 870-940, R900W).
T1 sequence: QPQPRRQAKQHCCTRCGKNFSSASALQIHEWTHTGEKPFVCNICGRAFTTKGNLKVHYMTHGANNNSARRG
Nature of the assay: HT-SELEX; high values mean tight binding. The note with it: protein: recombinant; vector His6-GST; dsDNA, one strand shown. The essentials:
(§1)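 Up to 6 cycles of selection were run in triplicate. In each, purified recombinant mouse SALL4 zinc finger cluster 4 (residues 870–940, 1 µg) was incubated with library DNA (1.5 µg first cycle, 200 ng later) in 100 µl of 10 mM Tris–HCl pH 7.5, 50 mM NaCl, poly(dI-dC), DTT for 10 min at room temperature, then complexes were captured on Ni2+ beads, washed and PCR-amplified; final pools were MiSeq-sequenced and scanned for 6-mers. Binding signal is each canonical k-mer's read fraction as fold change versus the initial random library.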
As to CATAGA, the binding signal was 1.37 ± 0.0567 fold-change vs cycle 0.

Consider GAGAGA, for which the binding signal was 1.06 ± 0.0438 fold-change vs cycle 0.

Take ATCCTG: the binding signal was 1.02 ± 0.0483 fold-change vs cycle 0.

For AAACGA, the binding signal came out at 1.16 ± 0.0331 fold-change vs cycle 0.

As to CAAATG, the binding signal came out at 1.17 ± 0.0524 fold-change vs cycle 0.

Regarding ACCAAT, the binding signal stood at 1.33 ± 0.0357 fold-change vs cycle 0.

Consider ATTGTG, for which the binding signal came out at 1.18 ± 0.0444 fold-change vs cycle 0.

In the case of CAGATA, the binding signal was determined as 1.33 ± 0.0549 fold-change vs cycle 0.

Take AAACCT: the binding signal was found to be 1.34 ± 0.0189 fold-change vs cycle 0.

Consider CTCAAA, for which the binding signal stood at 1.2 ± 0.0701 fold-change vs cycle 0.

Regarding ATTTGG, the binding signal was 1.09 ± 0.0268 fold-change vs cycle 0.

ACTGAG: the binding signal amounted to 1.01 ± 0.0326 fold-change vs cycle 0.

For the next assay, the target named is T2, SALL4 ZFC4 G921D (HT-SELEX) (Mus musculus, UniProt Q8BX22 870-940, G921D).
T2 sequence: T1 sequence with W31R, G52D
Briefly: HT-SELEX; high values mean tight binding. The conditions noted are these: protein: recombinant; vector His6-GST; dsDNA, one strand shown. The essentials: as §1
For the sequence CTCTTC, the binding signal was determined as 1.238 ± 0.012 fold-change vs cycle 0.

As to AATCAG, the binding signal worked out at 1.32 ± 0.103 fold-change vs cycle 0.

Take GATCAA: the binding signal is 1.36 ± 0.0523 fold-change vs cycle 0.

With ACATGT, the binding signal stood at 1.4 ± 0.056 fold-change vs cycle 0.

ATGTAG: the binding signal was 1.34 ± 0.129 fold-change vs cycle 0.

Consider AAACGA, for which the binding signal is 1.16 ± 0.0214 fold-change vs cycle 0.

For the sequence AATCCT, the binding signal worked out at 1.47 ± 0.113 fold-change vs cycle 0.

Take AATACC: the binding signal was 1.3 ± 0.0234 fold-change vs cycle 0.

Take AAGGGT: the binding signal came to 1.01 ± 0.0322 fold-change vs cycle 0.

Consider AAGATG, for which the binding signal came out at 1.39 ± 0.12 fold-change vs cycle 0.

For GAAAAC, the binding signal was 1.19 ± 0.0327 fold-change vs cycle 0.

As to AAGGTA, the binding signal turned out to be 1.42 ± 0.11 fold-change vs cycle 0.

For AAGGAT, the binding signal came to 1.54 ± 0.145 fold-change vs cycle 0.

For AACTAG, the binding signal turned out to be 1.31 ± 0.0994 fold-change vs cycle 0.

With ACTAGG, the binding signal stood at 1.01 ± 0.0534 fold-change vs cycle 0.

For AACTGA, the binding signal came to 1.35 ± 0.0948 fold-change vs cycle 0.

With CATGAA, the binding signal stood at 1.36 ± 0.0809 fold-change vs cycle 0.

For the sequence ACTTCA, the binding signal turned out to be 1.4 ± 0.125 fold-change vs cycle 0.

AGTCAG: the binding signal was 0.958 ± 0.0631 fold-change vs cycle 0.

Turning to GAGGAA, the binding signal is 1.03 ± 0.0774 fold-change vs cycle 0.

For the sequence AGGTAA, the binding signal stood at 1.45 ± 0.089 fold-change vs cycle 0.

For the sequence AGCATA, the binding signal was determined as 1.26 ± 0.0447 fold-change vs cycle 0.

With CCTATA, the binding signal came to 1.35 ± 0.0515 fold-change vs cycle 0.

Values taken from publication PMC9838217, “Structure of SALL4 zinc finger domain reveals link between AT-rich DNA binding and Okihiro syndrome”.
